Structures are written as SMILES. Records with an inconclusive call do not appear. Where a call stands in place of a potency, no number is given. Active and inactive are the calls of the source. The call rests on the fitted dose curve.
Potency means the concentration at half of the fitted maximal effect.

A short description of the test: cAMP Responsive Elements (CRE) small molecule agonists, cell-based qHTS assay (AID 1963590). Conditions: CRE-bla HEK293T, beta-lactamase FRET ratio, 3 h; series mostly up to 92.4 µM. The source says: U.S. Tox21 Program National Center for Advancing Translational Sciences [NCATS] Division of Preclinical Innovation [DPI] U.S. Environmental Protection Agency [EPA] National Institutes of Environmental Health Sciences [NIEHS] National Toxicology Program [NTP] U.S. Food and Drug Administration [FDA] Tox21 Assay Overview: CREB (cyclic-AMP Responsive Element Binding Protein) is a cellular transcription factor. It binds to certain DNA sequences called cAMP Responsive Elements (CRE) and regulates the transcription of the genes. […] This cell line can be used to find agonists/antagonists of the cyclic AMP signaling pathway. The activation of the report gene under culture conditions can be detected by fluorescence intensity. This cell line has been used to screen the Tox21 10K compound library to identify agonists that induce oxidative stress.
Tox21 Assay Protocol Summary: CRE-bla Hek 293T cells were suspended in assay medium (DMEM containing 10% dialyzed FBS, 0.1 mM NEAA, 1 mM sodium pyruvate and 25 mM HEPES) and dispensed at 2,000 cells/5 uL /well into 1536-well black wall/clear bottom plates using a Multidrop Combi (ThermoFisher Scientific, Waltham, MA) dispenser. After the assay plates were incubated at 37 C/5% CO2 for 18 hrs, 23 nL of compounds dissolved in DMSO, positive controls or DMSO only was transferred to the assay plate by a pintool workstation (Kalypsys, San Diego, CA). After the plates were incubated at 37 C/5% CO2 for 3 hrs, 1 uL of LiveBLAzer B/G FRET substrate (Invitrogen, Carlsbad, CA) was added to each well using Bioraptr Flying Reagent Dispenser (FRD, Aurora Discovery, San Diego, CA). The plates were incubated at room temperature for 2 h.
Background: In qHTS, concentration-response curves come from the screen itself.
With `Cc1ccc(O)c(-n2nc3ccccc3n2)c1`, the Potency entry is “inactive”.
Consider `Nc1ccc(S(N)(=O)=O)cc1`, for which the Potency result is “inactive”.
On to `C=CC[N+](C)(C)CC=C`, for which the Potency result is “inactive”.
The entry for `C=CC(=O)OCCC(=O)O` is “inactive”; for `CC(O)COCC(C)O` (stereo not given) it is “inactive”; for `CN(C)CCCN` it is “inactive”.
The entry for `O=C(O)Cc1cccc2ccccc12` is “inactive”; for `CC(=O)OCCC(C)C` it is “inactive”; for `O=C(O)CC(O)C(=O)O` (stereo not given) it is “inactive”.
The entry for `NC(N)=O` is “inactive”.
Regarding `COCCOCCOCCO`, the Potency entry was “inactive”.
The entry for `OCC(O)CS` (stereo not given) is “inactive”.
Regarding `CC(=O)C1=C(C)[C@@H]2C[C@@]3(C1)[C@H](C)CC[C@H]3C2(C)C`, the Potency entry was “inactive”.
Consider `NCCNc1cccc2ccccc12`, for which the Potency result is “inactive”.
On to `C=C(C)CNCC`, for which the Potency result was “inactive”.
The entry for `CC(=O)OCC(COC(C)=O)OC(C)=O` is “inactive”; for `CC1(C)O[C@@H]2C[C@H]3[C@@H]4CCC5=CC(=O)C=C[C@]5(C)[C@@]4(F)[C@@H](O)C[C@]3(C)[C@]2(C(=O)CO)O1` it is “inactive”.
The entry for `C#C[C@]1(O)CC[C@H]2[C@@H]3CCC4=CC(=O)CC[C@@H]4[C@H]3CC[C@@]21CC` is “inactive”.
The entry for `CCCCOC(=O)c1ccc(N)cc1` is “inactive”.
As to `O=C(c1ccccc1)c1ccc(O)c(O)c1O`, the Potency entry was “inactive”.
The entry for `CCCCNC(=O)NS(=O)(=O)c1ccc(N)cc1` is “inactive”; for `NC1CCCCC1` it is “inactive”; for `O=C1CCCCCN1` it is “inactive”.
The entry for `Oc1ccccc1` is “inactive”; for `CC(C)=CCl` it is “inactive”.
Take `COc1ccc(O)cc1`: the Potency entry is “inactive”.
The entry for `Cc1ncc([N+](=O)[O-])n1C` is “inactive”; for `c1ccc2cc3ccccc3cc2c1` it is “inactive”.
The entry for `CCCCC(CC)CO` (stereo not given) is “inactive”; for `Cc1ccncc1` it is “inactive”; for `COc1ccc(C(=O)c2ccccc2O)c(O)c1` it is “inactive”.
The entry for `O=C(O)c1ccccc1` is “inactive”; for `CC(C)(N)CO` it is “inactive”.
On to `COCCc1ccc(OCC(O)CNC(C)C)cc1` (stereo not given), for which the Potency entry is “inactive”.
The entry for `CC(O)CC(C)(C)O` (stereo not given) is “inactive”; for `C#C[C@]1(O)CC[C@H]2[C@@H]3CCC4=Cc5oncc5C[C@]4(C)[C@H]3CC[C@@]21C` it is 29.8 µM (active).
Regarding `CCCCN(CCCC)CCCC`, the Potency entry was “inactive”.
On to `CCCCCCCCCCCC(=O)OC`, for which the Potency entry was “inactive”.
Turning to `NC(=O)c1ncn([C@@H]2O[C@H](CO)[C@@H](O)[C@H]2O)n1`, the Potency result was “inactive”.
The entry for `C=C(C)C(=O)OCC(C)O` (stereo not given) is “inactive”.

For the origin of these results see PubChem BioAssay (Tox21).
